KB-V1 cytotox: kills drug-selected multidrug resistant KB-V1 cells. KB-V1 MDR cells viability, CellTiter-Glo, 72 h. Potency, µM (highest dose often 46.1 µM), most hits filed as cytotoxic. 400,000 compounds, 3.4% hits; note: % is set by controls: 0 for no effect and ±100 for the full control effect; nearly all actives have a fitted effect of over 60% in size
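Cytotoxicity via CellTiter-Glo luminescence after 72 h compound exposure at 37 degrees C. Cells: drug-selected KB-V1 line, DMEM phenol-red free plus 10% FBS. Compounds tested at multiple concentrations; normalized data fitted to concentration-effect curves.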
HT1080-NT tox: kills 2HG-producing HT-1080-NT fibrosarcoma cells | HT-1080-NT fibrosarcoma viability, CellTiter-Glo ATP luminescence, 48 h | Potency, µM (titrated, usually from 46.1 µM), for the others: at the highest dose activity, negative = less viability, hits mostly cytotoxic | 360,000 compounds, 1.6% hits;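 note: NT is the 2HG producing partner of a matched IDH1 knockdown line; 0% = DMSO-treated cells and -100% = media-only wells without cells; nearly all actives have a fitted effect of over 55% in size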
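A 48-hour cytotoxicity screen used HT-1080-NT cells plated 2 hours before compound delivery. ATP-based CellTiter-Glo luminescence measured viability, normalized to DMSO and no-cell controls.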
HT1080 IDH1KD tx: HT-1080 IDH1 knockdown cell toxicity (counter line); HT-1080 IDH1 knockdown viability, ATP luminescence, 48 h; Potency, µM (top dose mostly 46.1 µM), without a hit: at the highest dose activity, negative = toxicity, actives largely listed as cytotoxic; 360,000 compounds, 2% hits; AID 686971;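 note: 0% = DMSO wells and -100% = cell-free medium wells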
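HT-1080-IDH1KD cells (IDH1 knocked down), 750/well in RPMI with 5% FBS, treated with compound 48 h at 37 degrees C. Viability by CellTiter-Glo luminescence, normalised to DMSO and no-cell wells; concentration-response curves classed.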
SW480 rereplic: inducers of DNA re-replication in SW480 colon cancer cells; SW480 DNA re-replication, Hoechst DNA content imaging, 48 h; Potency, µM (top dose mostly 46.1 µM), inactives show top-dose re-replication activation, most hits filed as activators; 340,000 compounds, 1.8% hits; AID 624297; note: % of control where 0% means no effect; nearly all actives have a fitted effect of over 55% in size
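Compounds, transferred as 23 nL by pin tool, were incubated with cells for 48 hr; DNA content per nucleus was then quantified by Hoechst staining and fluorescence plate imaging.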
MCF10A rereplic: inducers of DNA re-replication in MCF 10A breast cells. 350,000 compounds, 2.9% hits. MCF 10A DNA re-replication, Hoechst nuclear intensity, 48 h. Potency, µM (doses to about 46.1 µM), inactives show at the top dose activity, positive = re-replication, hits mostly activators; note: % of control where 0% means no effect; nearly all actives have a fitted effect of over 50% in size
KB-3-1 tox: KB-3-1 parental cell cytotoxicity. KB-3-1 viability, CellTiter-Glo ATP luminescence, 72 h. Potency, µM (series often up to 46.1 µM), usual class: cytotoxic. 400,000 compounds, 1.4% hits; note: % is set by controls: 0 for no effect and ±100 for the full control effect; nearly all actives have a fitted effect of over 60% in size
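Parental KB-3-1 adenocarcinoma cells in phenol-red-free DMEM with 10% FBS were pin-treated with compounds at several concentrations, incubated 72 h at 37 °C, and viability read by CellTiter-Glo luminescence; concentration-effect curves were fitted after normalization.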
The depositor's hits bear a star; i = inactive; ? = inconclusive; . = not tested or not shown; [ ] = another dose, or the depositor's remark. This is a sample that favours compounds with a hit; in the whole collection about 8% have one here. Calls come from the whole dose curve; as a rule, active = well fitted curve in the direction sought with a large enough effect; inconclusive = small, poorly fitted or top-dose-only effect, or another doubt; inactive = no such curve, though single readings can be large; an effect the other way counts as inactive or inconclusive. Potency is the fitted concentration of half-maximal effect.

SMILES | KB-V1 cytotox | HT1080-NT tox | HT1080 IDH1KD tx | SW480 rereplic | MCF10A rereplic | KB-3-1 tox
O=C(Nc1cccc(S(=O)(=O)N2CCCC2)c1)c1cccc(S(=O)(=O)N2CCOCC2)c1 | i | -4% | 7% | -8% | 4% | i
Nc1ncnc2c1ncn2COC(CO)CO | i | . | . | . | . | i
O=S(=O)(c1ccccc1)c1nnn2c1nc(NC1CCCCC1)c1sccc12 | i | . | . | . | . | i
NC1=NC(=Nc2ccccc2)c2ccccc21 | i | ? | ? | -1%[9.22 µM] | ? | i
Cc1ccc(SC2=C(N(C)C)C(=O)c3ccccc3C2=O)cc1 | i | ? | ? | ? | 12µM* | ?
CC(NC1CCCC1)C(=O)Nc1ccccc1-c1ccccc1 (stereo not given) | 12µM* | 4% | 0% | -1% | 20% | i
O=C(CSc1nnc(-c2cccnc2)o1)Nc1cccc(F)c1 | i | 22% | 14% | 3.3µM* | 0% | i
COc1ccc(CCN2C(=O)CN(C3CCC(C)CC3)C(=O)C2c2ccc(OC(C)C)c(OC)c2)cc1OC (stereo not given) | i | . | . | . | . | i
COc1cc(OC)cc(-c2nnc(SCC(=O)N(C(C)C)C(C)C)o2)c1 | i | 4% | -1% | -1% | ? | i
Cc1ccc(-n2ncc3c(NCCCN4CCOCC4)ncnc32)cc1C | i | . | . | . | . | i
Cc1ccc2nc(N3C(=O)C(O)=C(C(=O)c4ccc(C)o4)C3c3ccco3)sc2c1 (stereo not given) | i | 4% | 12% | 10% | 18µM* | i
O=c1cc(/C=C/c2ccccc2)oc2c1ccc1ccccc12 | ? | 5% | -2% | -5% | 21µM* | i
O=C(CCCl)Nc1nc2c(s1)CCc1ccccc1-2 | i | 9.2µM* | 9.2µM* | ? | 18µM* | ?
CCOc1ccc(CN2CCN(Cc3cc4ccccc4[nH]3)CC2CCO)cc1 (stereo not given) | i | -2% | -14% | ? | 23µM* | ?
O=C(NCc1ccccc1)c1cc2ccc(O)cc2oc1=O | i | -2% | -9% | 7.3µM* | 16µM* | i
CCCCN(C)C(=O)CN1C(=O)CCn2nc(-c3cn(C)c4ccccc34)cc21 | i | . | . | . | . | i
O/C(=C\c1nc2ccccc2[nH]1)c1cccs1 | i | -29% | ? | ? | ? | i
Cc1cccc(NC(c2ccc(C)s2)c2ccc3ccc(C)nc3c2O)n1 (stereo not given) | i | -1% | -1% | ? | 5.8µM* | i
COc1ccc(-c2ccc3ncnc(N(C)Cc4csc(C)n4)c3c2)cc1OC | i | . | . | . | . | ?
CN=C1SC(CC(=O)Nc2cccc(C(F)(F)F)c2)C(=O)N1C (stereo not given) | 15µM* | -12% | -15% | -11% | 0% | i
C/C(=N\NC(=O)CC#N)c1cc2ccc(O)cc2oc1=O | i | 9% | 4% | 21µM* | 9.2µM* | i
COC(=O)c1cc2oc3ccccc3c2n1Cc1cccc(C)c1 | i | . | . | . | . | i
COCCn1c(C)cc(/C=C(\C#N)C(=O)OC(C)C(=O)Nc2ccc(NC(C)=O)cc2)c1C (stereo not given) | i | 0% | 1% | 18µM* | ? | i
COc1ccc(CCNC(=O)CN(c2ccc(C)cc2)S(=O)(=O)c2ccc(OC)cc2)cc1 | i | . | . | . | . | i
O=C(CCN1C(=O)C2C3CCC(C3)C2C1=O)Nc1ccc(Br)cc1 (stereo not given) | i | -9% | -10% | 12µM* | 18% | i

Compound activity: PubChem BioAssay, National Center for Advancing Translational Sciences (NCATS)
